Screens (PubChem)
Most compounds without a hit are left out; they make up all but 6.2% or so of the library.
HCMV inh – blocks human cytomegalovirus replication; HFF cells, HCMV-luciferase reporter, 72 h; stronger effect = lower value; activity change, negative = inhibition, % at 57.5 µM; 410,000 tested, 4.5% active; in the data active = activity change below about -60%; inconclusive = no clear call, values can overlap the other calls; inactive = above about -39%
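HFF cells seeded 16 h at 37C, treated with compounds, infected with luciferase-reporter HCMV at MOI 1 PFU/cell; luciferase read at 72 h post infection, normalized to buffer-only and Salinomycin controls.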
FMDV inh – foot and mouth disease virus antiviral activity | FMDV antiviral cell-based qHTS | Potency, µM (top dose mostly 57.9 µM), without a hit: at the top dose activity change, negative = inhibition, actives largely listed as inhibitors | 410,000 tested, 1.2% active; calls by dose curve; tested in HEK293T cells; also: read-out not given here; potency is read from the fitted curve at half-maximal effect; nearly all actives have a fitted effect of over 45% in size
LASV entry inh – blocks Lassa virus binding to or entry into cells; Lassa virus pseudotype entry inhibition, cell reporter; Potency, µM (highest dose often 37.9 µM), for the others: at the highest dose activity change, negative = inhibition, most hits filed as inhibitors; 300,000 tested, 1.2% active; AID 540256; calls by dose curve; tested in HEK293 cells; also: potency is read from the fitted curve at half-maximal effect; nearly all actives have a fitted effect of over 50% in size
MARV entry inh – inhibitors of Marburg virus binding or cell entry; Potency, µM (doses to about 37.8 µM), for inactives: top-dose activity change, negative = inhibition, most hits filed as inhibitors; AID 540276; Marburg virus pseudotyped entry inhibition, cell reporter; 300,000 tested, 1.8% active; calls by dose curve; tested in HEK293 cells; also: potency is read from the fitted curve at half-maximal effect
* hit, by the source's call; ? = inconclusive; . = no result given; [ ] = another dose, or the depositor's remark. % is scaled to controls: 0 for no effect and ±100 for the full control effect.

SMILES	HCMV inh	FMDV inh	LASV entry inh	MARV entry inh
CC(=O)Oc1ccc(-c2nc3cc(Cl)ccc3c(=O)o2)cc1	-78.4*	4.4%	13.7%[46.1 µM]	28.0%[46.1 µM]
O=C(CN1CCN(c2cccc(Cl)c2)CC1)N1CCCC1	-1.8	-12.9%	16.9%	3.1%
COc1cccc(C(=O)Nc2cc(NC(=O)c3cccs3)ccc2C)c1	-74.6*	16.4%	.	.
CC(C)(C)CC(=O)Nc1ccccc1N1CCN(c2ccc(F)cc2)CC1	-11.1	?	?	7.94µM*
O=C(/C=C/c1cccc([N+](=O)[O-])c1)c1ccc([N+](=O)[O-])o1	-10.0	?	.	.
COc1cc2c(cc1OC)C(C)=NCC2	0.0	?	.	.
Cc1cccc(C)c1NC(=O)c1cn(-c2ccccc2)nc1-c1ccccc1	-64.4*	-20.0%	-2.6%	17.0%
COc1cc2c(cc1OC)CN(C(=O)CN1C(=O)NC3(CCCCC3C)C1=O)CC2 (centres undefined)	?	-21.2%	0.2%	-13.6%
O=C(O)c1ccccc1N=Cc1c(O)n(-c2nccs2)c(=O)c2ccccc12	?	-0.4%	.	.
CCCCCCN1C[C@@H](n2cc(-c3ccc(F)cc3)nn2)[C@H](O)C[C@@H]1c1ccc(OC)cc1	-24.0	?	.	.
CCOCC(=O)Nc1nc2ccc(OCC)cc2s1	79.6	29.5%	?	?
CC1(C)Cc2c(sc(NC(=O)COc3ccc(Cl)cc3Cl)c2C(N)=O)C(C)(C)N1	24.8	-27.0%	0.4%[46.1 µM]	?
C=CCNCCCCOc1cccc(Br)c1	31.2	-10.6%	-1.6%	12.6µM*
NC(N)=N/N=C(\N=Nc1ccccc1)c1ccc(Cl)cc1	206.9	9.0%	15.8µM*	?
CCOC(=O)C1=C(N2CCCCC2)c2cc3c(n2C1=O)CCCC3	-11.9	-23.1%	-3.1%	-0.3%
CCOc1ccc(C(=O)Nc2cc(-c3nc4ccccc4[nH]3)ccc2Cl)cc1[N+](=O)[O-]	-85.3*	-10.9%	?	8.91µM*
COc1ccccc1N=c1scc(-c2ccc(S(=O)(=O)N3CCCC3)cc2)n1C	-97.3*	2.82µM*	?	.
COc1ccc(Br)cc1/C=N/NC(=O)C[n+]1ccccc1	3.1	-7.6%	.	.
O=C(COc1ccc([N+](=O)[O-])cc1)Nc1ccccc1N1CCCC1	-64.3*	?	.	.
Cc1ccccc1OCC(=O)Nc1nc(-c2ccncc2)cs1	-7.3	28.2µM*	-22.0%	?
O=C(CCc1ccccc1)NNC(=O)CCc1ccccc1	6.0	18.5%	.	.
COc1ccc(CC(=O)Nc2ccc(S(=O)(=O)N(C)C3CCN(C)CC3)cc2)cc1	-5.3	-16.4%	.	.
OC(COCC1COc2ccccc2O1)CN1CCN(c2ccccn2)CC1 (centres undefined)	-65.7*	-4.6%	-11.7%[46.1 µM]	-5.0%[46.1 µM]
CCn1cc[n+](C)c1P(c1ccccc1)c1ccccc1	-76.2*	?	.	.
COc1ccc(CCNC(=O)CCn2c(=O)c3ccccc3n(CC(=O)Nc3ccccc3F)c2=O)cc1OC	7.7	11.4%	3.6%[46.1 µM]	-10.6%[46.1 µM]
SMILES	HCMV inh	FMDV inh	LASV entry inh	MARV entry inh
COc1ccc(NS(=O)(=O)Cc2ccccc2Cl)cn1	-16.3	-5.7%	26.0%	-0.3%
O=C1C(Cl)=C(NCCN2CCOCC2)C(=O)c2ccccc21	-10.2	-19.6%	?	?
CCOc1ccc(OCC(=O)OCc2csc(CC(=O)Nc3ccccc3C)n2)cc1	-20.2	-9.5%	19.6%	13.5%[46.1 µM]
CCc1ccc(C(=O)Cn2ncc(Cl)c(Cl)c2=O)cc1	-106.9*	?	?	?
CC(C)(C)c1ccc(OCCCNC2CCCC2)cc1	-10.4	-16.7%	?	6.31µM*
Cn1c(=O)oc2cc(S(=O)(=O)N3CCCC(C(=O)N4CCN(c5cccc(Cl)c5)CC4)C3)ccc21 (centres undefined)	?	25.1µM*	2.5%[46.1 µM]	-16.4%[46.1 µM]
CCCNC(=O)NC(=O)COC(=O)c1ccc(S(=O)(=O)N(C)c2ccccc2OC)cc1	22.1	16.5%	-5.3%	?
CCCCNC(=S)N1CCn2cccc2C1c1ccc(F)cc1 (centres undefined)	94.5	-14.7%	12.6µM*	6.31µM*
O=[N+]([O-])c1ccc(NC(=S)N2CCc3ccccc32)cc1	?	-21.9%	?	-18.8%[46.1 µM]
Cc1ccc(-n2nnnc2-c2cnc3ccc(Cl)cc3c2-c2ccccc2)cc1	?	-1.1%	?	?
Cc1nn(-c2ccccc2)c2sc(C(=O)Nc3cccc(O)c3)cc12	-30.8	0.0%	?	-44.2%[46.1 µM]
Cc1ccc(C(=O)c2cn(Cc3ccccc3)c3nc(C)ccc3c2=O)cc1	-72.9*	-14.6%	23.0%[46.1 µM]	?
O=C(Nc1cccnc1)c1cccnc1	-28.6	11.3%	6.4%	-4.9%
CCCN(CCC)CC(=O)NCC1(c2ccccc2)CCOCC1	5.2	7.8%	-2.4%	-26.9%
CCC1(c2ccccc2)NC(=O)N(CC(=O)Nc2ccccc2N2CCCCC2)C1=O (centres undefined)	4.6	-13.1%	-26.1%	?
CCOC(=O)N1CCN(Cc2nc3cc(NC(=O)c4cccc(C)c4)ccc3n2C(C)C)CC1	-94.4*	?	-4.2%[46.1 µM]	?
COc1nnc(-c2ccc(N3CCCCC3)c(NC(=O)c3ccccc3)c2)c2ccccc12	-24.6	8.91µM*	24.3%[46.1 µM]	?
Cc1ccc(C(=O)NC2=NCCS2)cc1	93.6	.	.	-1.1%
C#CCOCCOCCOCCNc1nc(N2CCN(C(=O)[C@H]([C@@H](C)CC)n3cc([C@@H](N)CC(C)C)nn3)CC2)nc(N2CCN(C(=O)[C@H](CCCCN)n3cc([C@@H](N)CC(C)C)nn3)CC2)n1	.	3.3%	.	.
CCn1c(=O)c2cc(C(=O)NCCN(C)C)sc2c2ccccc21	2.1	-3.5%	?	7.08µM*
Cc1ccccc1NC(=O)c1cn(-c2ccccc2)nc1-c1ccccc1	?	?	-6.8%[46.1 µM]	2.4%[46.1 µM]
Cc1ccc(NC(=S)N/N=C/c2ccc([N+](=O)[O-])s2)cc1	-74.3*	?	17.8µM*	?
Cc1noc(NS(=O)(=O)c2ccc(NC(=O)C(F)(F)F)cc2)c1C	-12.1	2.7%	.	.
Cc1ccc(S(=O)(=O)Nc2ccc3c(c2)CCC3)cc1	-27.7	11.4%	-6.5%	-24.3%
CCCn1c(N)c(C(=O)CSc2nc3ncc(Cl)cc3[nH]2)c(=O)n(C)c1=O	-26.3	?	.	.
COc1ccc(NC(=O)c2c(C)noc2-c2snnc2C)cc1	-32.1	11.6%	?	10µM*
S=c1[nH]nc(-c2ccccc2)n1Cc1ccccc1	23.2	-15.9%	11.0%	7.8%
O=C(COc1ccc(/C=N/NC(=O)c2cc3ccccc3o2)cc1Br)Nc1ccccc1	-100.4*	-37.5%	?	?
